Results: PubChem BioAssay AID1259415 (National Center for Advancing Translational Sciences (NCATS), 2018)
Hit rate of the full screen: of about 410,000 compounds, about 18,000 (4.4%) were called active. Not shown: some 7% with an inconclusive outcome. The sample holds actives, similar compounds and a random draw of the others, so the mix is not that of the screen. A number with no mark means an inactive call. Cut-off read from the data, not from the text of the source: active = activity change below about -60%; inconclusive = no clear call, values can overlap the other calls; inactive = above about -39%.

assay: qHTS Assay for inhibitors of the human cytomegalovirus (HCMV); details: HFF cells, HCMV-luciferase reporter, 72 h; at 57.5 µM; active compounds read low
Outline: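 Compounds were evaluated in HFFs infected with an HCMV luciferase reporter virus (MOI 1 PFU/cell). Luciferase in lysates collected 72 h post infection served as the replication measure.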
% is set by controls: 0 for no effect and ±100 for the full control effect.

| SMILES | activity change, negative = inhibition |
| --- | --- |
| CCOc1ccc(CCNC(=O)CN(c2ccc(C)cc2)S(=O)(=O)N(C)C)cc1OCC | -14.8% |
| CCOC(=O)c1scc(-c2ccccc2)c1S(=O)(=O)Nc1ccccc1F | -9.83% |
| COc1cccc(CNc2nccn(-c3ccc(OC)c(OC)c3)c2=O)c1 | 13.5% |
| CC(C)NC(=O)COCc1cc(-c2ccc3c(c2)OCO3)on1 | -102% (active) |
| CCCN1C(=O)COCc2cc(-c3cccc(CO)c3)ccc21 | 6.92% |
| COc1ccc(S(=O)(=O)N(C)C[C@H]2Oc3ccc(NS(=O)(=O)c4cccs4)cc3CC(=O)N([C@H](C)CO)C[C@H]2C)cc1 | 8.23% |
| NS(=O)(=O)c1ccc(NC(=O)COC(=O)C2(c3ccc(F)cc3)CCCC2)cc1 | -61.5% (active) |
| Cc1cc(NC(=O)Cn2nc(C(F)(F)F)c3c2CCCC3)no1 | 31% |
| Cn1cc(-c2ccccc2)cc(C#N)c1=O | -1.91% |
| Cn1c(=O)oc2cc(S(=O)(=O)NCCC(=O)NCc3ccccc3Cl)ccc21 | -30.3% |
| COc1cccc(C2C(C(=O)Nc3ccc(C)cc3C)=C(C)Nc3c(C(=O)Nc4ccccc4)cnn32)c1 (centres undefined) | -31.3% |
| CCn1c(NCCc2ccc(OC)c(OC)c2)nc2c1c(=O)n(C)c(=O)n2C | -71.3% (active) |
| Cc1nc2ccn(Cc3cccs3)c(=O)c2cc1C(=O)NCc1ccc(Cl)cc1 | 0.24% |
| Cc1c(Cl)cccc1NC(=O)N1CCN(C(=O)c2nsc3ccccc23)CC1 | 0% |
| COc1cc2[nH]c(=S)n(Cc3ccc(C)o3)c(=O)c2cc1OC | -9.57% |
| O=C1CCC(C(=O)OCC(=O)Nc2ccc(OC(F)F)cc2)=NN1 | 5.49% |
| Cc1nn2c(=O)cc(COC(=O)c3cccc(NC(=O)COc4ccccc4Cl)c3)nc2s1 | 14% |
| CC=C(C)C(=O)OC1CCN2CC=C(COC(=O)C(O)(C(C)OC)C(C)(C)O)C12 (centres undefined) | -28.3% |
| COc1ccc(Nc2cc(Sc3ccc(OC)cc3)ncn2)cc1 | -88.8% (active) |
| CCN(C(=O)COC(=O)c1cc(S(=O)(=O)N2CCc3ccccc32)ccc1OC)C1CCS(=O)(=O)C1 (centres undefined) | -18% |
| COc1ccc(CNC(=O)c2cc3c(=O)[nH]c4ccccc4c3s2)cc1 | -6.89% |
| Cc1ccc(NC(=O)Cn2c(=O)n(-c3ccccc3)c(=O)c3c4c(sc32)CCCC4)cc1 | 2.61% |
| CN(Cc1ccccc1)c1ccc(-c2nc(-c3ccccc3)no2)cc1[N+](=O)[O-] | 22.8% |
| COc1ccccc1CNC(=O)c1ccc(-n2c(C)cc3c2CCCC3)cc1 | -28.5% |
| COc1ccc(C2(CNC(=O)Cc3ccc(OC)c(OC)c3)CCCC2)cc1 | -33.6% |

| SMILES | activity change, negative = inhibition |
| --- | --- |
| COc1cc(OC)c(NC(=O)c2cnc(N3CCCC3)nc2C)cc1Cl | -14.2% |
| CCOC(=O)c1scc(-c2ccc(C)cc2)c1S(=O)(=O)Nc1cc(C)ccc1C | -16.6% |
| COc1ccc(CCN2C(=O)c3oc4cc(C)cc(C)c4c(=O)c3C2c2ccccc2F)cc1OC (centres undefined) | -2.86% |
| Cc1ccc(CSc2oc(-c3cccs3)nc2S(=O)(=O)c2ccc(C)cc2)cc1 | 12.7% |
| CCn1nc(C)c(NC(=O)/C=C/c2ccc(OC)c(COc3ccc(Br)cc3)c2)c1C | -68% (active) |
| Cc1nn(C)cc1/C=C1\CCC/C(=C\c2cn(C)nc2C)C1=O | -22.6% |
| CCOc1ccccc1Nc1nnc(SCC(=O)Nc2cc(C)on2)s1 | 45.8% |
| CCCCOC(=O)/C(C#N)=C/c1ccc(-c2cccc(C(F)(F)F)c2)o1 | -3.64% |
| N#Cc1ccccc1Sc1ccccc1C(=O)OCC(=O)NC1CCCCC1 | -31.3% |
| O=C1CC(Sc2ncn[nH]2)C(=O)N1c1ccccc1 (centres undefined) | -11.2% |
| CCN(CC)C(=O)CSc1nnc(C2CCCCC2)o1 | 18.8% |
| COc1cccc(NC(=O)N2CCC(NC(=O)C(Cc3cccc(C)c3)NC(C)=O)CC2)c1 (centres undefined) | -66.8% (active) |
| Cc1ccc(N2CC(C(=O)Nc3cc(Cl)ccc3-n3cncn3)CC2=O)cc1 (centres undefined) | 4.52% |
| COc1ccc(C)cc1Nc1n[n+](-c2ccccc2)c(-c2cccc(Cl)c2Cl)s1 | 8% |
| [O-][n+]1onc2c1CCc1[nH]c(-c3ccccc3)nc1-2 | -99.3% (active) |
| Cc1ccc(OCC(=O)Nc2ccc(OCc3cc(=O)n4c(C)csc4n3)cc2)cc1C | 18.3% |
| O=c1c2ccccc2ncn1CCc1ccncc1 | 16.6% |
| COC(=O)c1ccc(COC(=O)CNC(=O)c2cccc(OC)c2)o1 | -25.9% |
| Cc1nn2c(NCCN(C)C)c3c(nc2c1-c1ccccc1)CCC3 | -16.5% |
| CCOc1ccc(N(Cc2ccccc2)C(=O)c2nc(SCC)ncc2Cl)cc1 | -68.2% (active) |
| C/C(=N\Nc1nc(N2CCOCC2)nc(N2CCOCC2)n1)c1ccc([N+](=O)[O-])cc1 | -66% (active) |
| CC(C)(C)NC(=O)/C(=C/c1cccnc1)NC(=O)c1ccco1 | -61.3% (active) |
| Cc1cccc(-n2ccnc2SCC(=O)Nc2cc(C(F)(F)F)ccc2Cl)c1 | -18.2% |
| CCOc1cc(C(=O)Nc2nnc3n2CCS3)cc(OCC)c1OCC | -4.78% |
| CC(c1ccco1)N(C(=O)c1ccc(S(=O)(=O)N2CCCCC2)cc1)c1ccccn1 (centres undefined) | -14.3% |

| SMILES | activity change, negative = inhibition |
| --- | --- |
| Cc1cccc(NC(=O)NC2(C)CCS(=O)(=O)C2)c1 (centres undefined) | 14.3% |
| CC(=O)N1c2ccc(S(=O)(=O)N3CCCC(C(=O)Nc4ccc(C)cc4C)C3)cc2CC1C (centres undefined) | 33.5% |
| Cc1ncsc1CCCl | -26.8% |
| CCOc1cccc(/C=C/c2ccc3ccccc3n2)c1OC(C)=O | -79.7% (active) |
| Cn1nccc1C(=O)NC1CCCc2c1cnn2-c1ccccc1F (centres undefined) | -80% (active) |
| CC(C)[C@H]1COCCS(=O)(=O)N1Cc1ccccc1-c1cccc2c1sc1ccccc12 | -19% |
| CC(=O)c1ccc(NC(=O)c2nc(-c3ccc(C)cc3)n3c2CCCCC3)cc1 | -8.98% |
| COC(=O)c1c(NC(=O)c2ccc(S(=O)(=O)N3CCOCC3)cc2)sc2c1CCN(C(C)C)C2 | -4.29% |
| C=CCOc1ccc(C(=O)Nc2ccccc2C(=O)N2CCCC2)cc1 | 3.09% |
| CC1CN(CCCOc2ccccc2-c2ccccc2)CC(C)O1 (centres undefined) | 58.1% |
| CCn1c(SCC(=O)NC2CCCC2)nnc1-c1ccoc1C | -17.9% |
| O=C(Nc1ccccc1C(=O)N1CCOCC1)c1ccc(Cl)cc1 | 8.32% |
| Cc1ccc(C)c(N2CCN(C(=O)Cn3ncc4c(=O)oc5ccc(C)cc5c43)CC2)c1 | 4.14% |
| Cc1ccc(NC(=O)c2ccc(CSc3ncnc4nc[nH]c34)cc2)c(C)c1 | -37% |
| Cn1c(=O)n(Cc2c(F)cccc2Cl)c(=O)c2c1nc1n2CCN1c1ccc(F)cc1 | 17.8% |
| Cc1cc([N+](=O)[O-])c(NC2CCCCC2)c([N+](=O)[O-])c1 | -18.1% |
| CCOC(=O)C(O)(c1ccc(NC(=O)c2ccco2)c(OC)c1)C(F)(F)F (centres undefined) | 8.29% |
| C=CCC[C@@H](CCCCC)OC(=O)/C=C/[C@@H](O)[C@H](O)C[C@H](O)CC=C | -0.272% |
| CCOc1cccc2cc(-c3cn4c(n3)sc3cc(C)ccc34)c(=O)oc12 | 0.706% |
| N#Cc1ccccc1NC(=O)COc1c(Br)cc(Br)c2cccnc12 | 85.2% |
| CC[C@]1(O)CC2CN(CCc3c([nH]c4ccccc34)[C@@](C(=O)OC)(c3cc4c(cc3OC)N(C=O)[C@H]3[C@@](O)(C(=O)OC)[C@H](OC(C)=O)[C@]5(CC)C=CCN6CC[C@]43[C@@H]65)C2)C1 (some centres undefined) | -100% (active) |
| Cc1cccc(N2CCN(C(=O)c3oc(=O)c4ccccc4c3-c3ccccc3)CC2)c1C | 4.74% |
| COc1ccccc1CNC(=O)C(=O)NCC(c1ccco1)S(=O)(=O)c1ccc(F)cc1 (centres undefined) | -13.4% |
| Cc1ccc(S(=O)(=O)Oc2ccc(/C=N/NC(=O)c3c(Cl)cnn3C)cc2)cc1 | 22% |
| COc1ccc(-c2onc(C)c2C)cc1S(=O)(=O)NCc1cccs1 | 86.9% |

| SMILES | activity change, negative = inhibition |
| --- | --- |
| Cc1ccc(N(Cc2cc(=O)[nH]c3ccccc23)C(=O)CCl)cc1 | -101% (active) |
| Cc1noc(C)c1CSCC(=O)N(CCC(C)C)c1c(N)n(Cc2ccccc2)c(=O)[nH]c1=O | 4.61% |
| C=CCNCCCCOc1ccccc1 | 16.3% |
| O=C1CSc2ccc(S(=O)(=O)NCc3ccccc3)cc2N1 | 0% |
| O=C(CSc1oc(-c2ccco2)nc1S(=O)(=O)c1ccc(Cl)cc1)c1ccccc1 | -0.0708% |
| Cc1ccc(-c2nn(CCC(=O)Nc3ccc(OC(F)(F)F)cc3)c(=O)c3ccccc23)cc1 | 0.866% |
| O=C(CC1Sc2ccccc2NC1=O)NNc1ccc(Cl)c(Cl)c1 (centres undefined) | -35.8% |
| CCCCCCNCCn1cnc2c(N)ncnc21 | -40% |
| CC1CCCN(CCOCCOc2ccccc2-c2ccccc2)C1 (centres undefined) | -71.7% (active) |
| Cc1ccccc1S(=O)(=O)N[C@H]1CC[C@@]23CCCN2C(=O)CCC[C@H]3[C@H]1C | -19.4% |
| O=C(CC1C(=O)N(c2ccccc2)C(=O)N1CCc1cccs1)Nc1ccc(F)cc1 (centres undefined) | -11.5% |
| O=C(COC(=O)c1cc([N+](=O)[O-])ccc1NCc1ccccc1)NC1CCCCC1 | -19.2% |
| CN1CCC2(CC1)NC(=O)NC2=O | 7.02% |
| COc1ccccc1C1C2=C(COC2=O)Nc2cc3c(cc21)OCO3 (centres undefined) | -87.9% (active) |
| CCOc1cc(NC(=O)c2ccccc2C(=O)O)c(OCC)cc1NC(=O)c1ccccc1F | -3.32% |
| CCOC(=O)c1cc2c(=O)[nH]c(C(Cl)(Cl)Cl)nc2o1 | -14.4% |
| CCOc1cc(C(=O)N2CCc3cc(OC)c(OC)cc3C2)ccc1OC(F)F | -71.6% (active) |
| CCc1ccc(S(=O)(=O)Nc2cc3c(C(=O)OCc4ccccc4)c(C)oc3c3ccccc23)cc1 | 8.24% |
| Cn1c(SCC(=O)N2CCCc3ccccc32)nc2ccccc2c1=O | -79.6% (active) |
| CC(C)NC(=O)c1ccccc1S(=O)c1ccccc1C#N (centres undefined) | -72.2% (active) |
| O=S1(=O)c2c(cccc2N2CCCC2)O[C@H](COCc2ccccc2)CN1C1CC1 | -34% |
| CCOCCCNC(=O)c1cn(CC)c2ccc(S(=O)(=O)N3CCc4ccccc4C3)cc2c1=O | 8.54% |
| CC(C)OCCCNc1ncnc2c1[nH]c1ccc(F)cc12 | -79% (active) |
| Cc1ccc2nc(C)c3c(c2c1)N(c1ccccc1)CC3 | -71.1% (active) |
